Assay results published in PubChem BioAssay (NCI).
Compounds without any hit were thinned out: in the full panel of roughly 83,000, 20% have a hit.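 A percent growth of 40 corresponds to 60% growth inhibition; 0 means no net growth; -100 means all cells died. Active threshold: below 10.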 A number with no mark means an inactive call. Active and inactive are the calls of the source.

Columns and labels:
Experiment in all cases: NCI-60 one-dose screen, 48 h (100 = growth as untreated, 0 = no growth, -100 = all killed)
Conditions in all cases: 10 µM unless noted
NCI-H23 lung = tested on: NCI-H23 lung
NCI-H226 lung = tested on: NCI-H226 lung
NCI-H322M lung = tested on: NCI-H322M lung
HOP-62 NSCLC = tested on: HOP-62 NSCLC
NCI-H460 lung = tested on: NCI-H460 lung
HOP-92 NSCLC = tested on: HOP-92 NSCLC
NCI-H522 lung = tested on: NCI-H522 lung
A549/ATCC NSCLC = tested on: A549/ATCC NSCLC
786-0 renal = tested on: 786-0 renal
DU-145 prostate = tested on: DU-145 prostate
K-562 leukemia = tested on: K-562 leukemia
MALME-3M melanoma = tested on: MALME-3M melanoma
MDA-MB-231 breast = tested on: MDA-MB-231 breast
RXF 393 renal = tested on: RXF 393 renal
SF-268 CNS = tested on: SF-268 CNS
SF-295 CNS = tested on: SF-295 CNS
SF-539 CNS = tested on: SF-539 CNS
UACC-257 melanoma = tested on: UACC-257 melanoma
M14 melanoma = tested on: M14 melanoma

Compound	growth (NCI-H23 lung)	growth (NCI-H226 lung)	growth (NCI-H322M lung)	growth (HOP-62 NSCLC)	growth (NCI-H460 lung)	growth (HOP-92 NSCLC)	growth (NCI-H522 lung)	growth (A549/ATCC NSCLC)	growth (786-0 renal)	growth (DU-145 prostate)	growth (K-562 leukemia)	growth (MALME-3M melanoma)	growth (MDA-MB-231 breast)	growth (RXF 393 renal)	growth (SF-268 CNS)	growth (SF-295 CNS)	growth (SF-539 CNS)	growth (UACC-257 melanoma)	growth (M14 melanoma)
Oc1ccccc1-c1nc2ccccn2c1NCCN1CCOCC1	100%	101%	91.7%	76.8%	99.2%	85.2%	84%	91.9%	92.4%	102%	83%	96.2%	92.7%	109%	96.1%	98%	97.2%	96.2%	96.5%
CS(=O)(=O)c1ccc(-c2[nH]c3ccc(F)cc3c2/C=N/NC(N)=S)cc1	38.1%	63.1%	48.8%	34.2%	3.52% (active)	55.8%	5.14% (active)	18.4%	40.3%	22.1%	6.76% (active)	55.9%	13.7%	1.16% (active)	39.8%	13.9%	-21.2% (active)	63.3%	11.6%
CC(C)(O)c1cccc(F)c1	104%	105%	100%	138%	112%	86.1%	99.6%	104%	104%	107%	105%	101%	89.5%	107%	106%	106%	88%	108%	95.6%
N=C(N)c1ccc(-c2ccc(-c3ccc(Cl)cn3)s2)cc1	67.8%	83.8%	4.72% (active)	56.3%	-46.5% (active)	34.7%	48.7%	27.6%	52.9%	37.6%	-9.89% (active)	77.9%	-46.5% (active)	52%	79.8%	-41.4% (active)	40.2%	94.2%	3.24% (active)
O=S(=O)(Nc1ccsc1-c1nc(-c2ccccc2)no1)c1cc(Cl)cc(Cl)c1	94.4%	98.6%	95.4%	76.2%	100%	83.5%	77.3%	90%	98.5%	101%	105%	99.6%	102%	101%	92.8%	98.3%	91.4%	85.8%	92.1%
N#Cc1c(NC(=O)c2ccc(Br)cc2)sc2c1CCCC2	65%	44.2%	52.1%	46.4%	14.3%	81.5%	22.6%	53.6%	46.1%	33.3%	15.9%	49.2%	44.9%	13.7%	61.7%	21.7%	10.5%	66.1%	17.3%
CC1(C)C(=O)/C(=C\c2cccnc2)C[C@]2(C)[C@H]3CC=C4[C@@H]5C[C@@](C)(C(=O)O)CC[C@]5(C)CC[C@@]4(C)[C@]3(C)CC[C@@H]12	102%	92.9%	93.1%	96.6%	101%	88.9%	87.1%	78.8%	101%	104%	80.7%	126%	101%	92.2%	98.9%	93.9%	101%	87.7%	100%
Cc1[nH]c(-c2nc3ccccc3[nH]2)c(C)c1C(=O)N1CCOCC1	88.5%	91.4%	94.6%	105%	101%	91.1%	91%	101%	102%	107%	106%	95.7%	83.7%	93.6%	99.5%	96%	96.2%	94.1%	95%
COc1ccc(-c2cc(-c3cc(OC)ccc3O)[nH]c(=O)c2C#N)cc1	59.1%	73.8%	94.5%	53.2%	41.6%	31.6%	15.4%	79.9%	57.3%	79.8%	23.7%	60.7%	45%	81.2%	61.3%	54%	39.4%	61%	27%
CCCCOC(=O)c1ccc(NC(=O)C(C)N2CCOCC2)cc1 (centres undefined)	98.5%	84.3%	95.7%	99.5%	105%	76.7%	67.9%	97.3%	99.1%	107%	91.1%	91.8%	102%	102%	103%	101%	102%	98.3%	93.7%
CCN1CCN(c2ccc(Nc3cc(-c4cccnc4Nc4c(Cl)c(OC)cc(OC)c4Cl)ncn3)cc2)CC1	63.8%	47%	68.7%	40.6%	23.7%	54.5%	75.9%	39.9%	89.2%	62.9%	44.5%	76.2%	85.8%	34.3%	65.1%	79.5%	47.1%	91.6%	72.9%
COc1ccc(/C=C2\C=C(c3ccccc3)N(CCc3ccccc3)C2=O)cc1OC	68.4%	29.7%	8.42% (active)	-30% (active)	20.5%	-4.05% (active)	42.5%	32.9%	8.93% (active)	69%	47.6%	39.3%	29.6%	-3.29% (active)	55.2%	26.8%	42.1%	69.3%	51.5%
CCNCCNc1cc(-c2ccc(C#N)cc2)c(C#N)c2nc3ccccc3n12	47.5%	81.1%	33.6%	56.6%	-28.1% (active)	63.3%	31.8%	2.81% (active)	28%	33.6%	23.9%	51.6%	6.63% (active)	-10.6% (active)	35.1%	-64.6% (active)	-77.3% (active)	57.5%	-6.91% (active)
CNC(=O)c1c(NC(=O)c2ccc(C(C)(C)C)cc2)sc2c1CCC(=O)C2	6.65% (active)	-2.45% (active)	35.4%	17%	1.8% (active)	-22.3% (active)	-37% (active)	15.8%	29.3%	27.7%	5.54% (active)	-12.8% (active)	-20.5% (active)	-11.3% (active)	14%	2.19% (active)	-51.9% (active)	16.8%	3.53% (active)
O=C(NCc1cn(Cc2cccc(Oc3ccccc3)c2)nn1)c1cccnc1NCc1ccc(Cl)cc1	20.6%	12.5%	54.5%	40.7%	17.1%	22.1%	20.8%	22.5%	38%	15%	11.8%	48.2%	25.4%	3.54% (active)	45.3%	19.7%	-15.3% (active)	47.3%	6.76% (active)
Clc1ccc2c(NCCCN3CCN(c4nc(-n5ccnc5)nc5ccccc45)CC3)ccnc2c1	104%	113%	87.1%	84.7%	89.3%	58.7%	75.7%	96.9%	78.8%	93.3%	-48.8% (active)	-83.2% (active)	8.95% (active)	37.1%	80%	61.2%	-83.7% (active)	87.1%	-24% (active)
